RORgamma inh: qHTS for inhibitors of ROR gamma transcriptional activity. Nuclear receptor ROR-gamma (Mus musculus), P51450. Drosophila S2 Gal4-RORgamma UAS-luciferase reporter, 20 h. Potency, µM (highest dose often 53.6 µM), without a hit: at the highest dose activity change, negative = inhibition, hits mostly inhibitors. 310,000 tested, 5.4% active; further: potency means the concentration at half of the fitted maximal effect; nearly all actives have a fitted effect of over 60% in size
Target sequence (P51450 whole entry, looked up, the tested form may be a part): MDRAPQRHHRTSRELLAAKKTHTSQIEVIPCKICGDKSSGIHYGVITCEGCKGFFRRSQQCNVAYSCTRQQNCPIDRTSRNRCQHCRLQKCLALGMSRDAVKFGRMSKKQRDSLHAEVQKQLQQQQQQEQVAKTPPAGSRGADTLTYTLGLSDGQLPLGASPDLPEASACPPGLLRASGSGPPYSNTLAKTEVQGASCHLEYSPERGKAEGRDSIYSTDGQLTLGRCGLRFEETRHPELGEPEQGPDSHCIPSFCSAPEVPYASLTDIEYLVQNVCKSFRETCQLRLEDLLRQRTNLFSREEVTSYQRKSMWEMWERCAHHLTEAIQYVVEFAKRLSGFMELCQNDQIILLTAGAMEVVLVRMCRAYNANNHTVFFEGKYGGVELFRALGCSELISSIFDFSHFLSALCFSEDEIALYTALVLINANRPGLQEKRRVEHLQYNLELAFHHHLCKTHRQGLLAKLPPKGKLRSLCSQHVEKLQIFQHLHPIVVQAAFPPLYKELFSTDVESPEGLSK
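Drosophila Schneider cells stably carrying a metallothionein-driven Gal4 DBD–ROR gamma fusion and a UAS-Photinus luciferase reporter were exposed to compound for 1 hr, then induced with copper sulfate (700 uM final) for 20 hr at ambient temperature before luminescence reading.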
TSHR antagonist: Antagonists of the Thyroid Stimulating Hormone Receptor: HTS campaign | 330,000 tested, 0.2% active | TSHR-expressing cells, TSH-stimulated cAMP HTRF, 2 h; hits give low values | Thyrotropin receptor (Homo sapiens), P16473 | activity change, negative = inhibition, % at 11.5 µM;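 active means activity change below a set negative limit, meaning inhibition stronger than a set level, cut at about -70% in these data; inconclusive means activity change between two set negative limits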
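Read-out is FRET at 665 nm (cryptate excitation 337 nm) from a cryptate-tagged anti-cAMP antibody, competed by cell cAMP against cAMP-d2. Compounds are tested on freshly harvested TSHR cells challenged with 4nM TSH (EC80) for 2 hours at 37 deg C.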
Coupling enz: qHTS Assay for Inhibitors of Fructose-1,6-bisphosphate Aldolase from Giardia Lamblia: Coupling assay counterscreen; coupling enzyme system counterscreen, AmpLite Red fluorescence; activity change, negative = inhibition, % at 58.2 µM, hits read low; 290,000 tested, 0.67% active; in the data active means activity change below about -30%
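Counterscreen of the coupled detection system alone, without aldolase: glyceraldehyde-3-phosphate coupling enzymes plus AmpLite Red readout. Compounds at 57.5 uM final, 10 min RT preincubation, 20 min RT reaction, fluorescence 525/598 nm.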
ELG1 DNA repair: qHTS screen for small molecules that inhibit ELG1-dependent DNA repair in human embryonic kidney (HEK293T) cells expressing luciferase-tagged ELG1; HEK293T ELG1-luciferase reporter, luminescence, 16 h; DNA damage induced by 5-fluorouridine; Potency, µM (doses to about 46.1 µM), for inactives: at the top dose activity change, negative = inhibition, usual class: inhibitors; 330,000 tested, 2.3% active; further: potency means the concentration at half of the fitted maximal effect; nearly all actives have a fitted effect of over 55% in size
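Step one: seed 2,000 cells per well. Step two: pin-transfer compound or DMSO alongside 5-fluorouridine. Step three: incubate 16 hr, 37 °C, 5% CO2. Step four: add ONE-Glo, wait 30 min, read luminescence.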
VP16 counter: VP16 counterscreen qHTS for inhibitors of ROR gamma transcriptional activity; Drosophila S2 Gal4-VP16 UAS-luciferase, luminescence, 20 h; Potency, µM (titrated, usually from 53.6 µM), for inactives: at the top dose activity, negative = inhibition, most hits filed as inhibitors; 310,000 tested, 3.5% active; AID 2546, 2010;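 further: Gal4-VP16 expression switched on by copper sulfate through the metallothionein promoter; potency means the concentration at half of the fitted maximal effect; nearly all actives have a fitted effect of over 50% in size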
Active calls of the source: *; ? = inconclusive; · = not tested or not shown; [ ] = another dose, or the depositor's remark. In the library only some 8% were active in any assay of this set; here they are far more common. Unless noted, the call rests on the fitted dose curve; in most records, active means well fitted curve in the direction sought with a large enough effect; inconclusive means small, poorly fitted or top-dose-only effect, or another doubt; inactive means no such curve, though single readings can be large; an effect the other way counts as inactive or inconclusive. On the % scale 0 is the no-effect control and ±100 the full control effect.

SMILES	RORgamma inh	TSHR antagonist	Coupling enz	ELG1 DNA repair	VP16 counter
O=C(Oc1ccccc1)N1CCC2(CC1)CN(c1ncccn1)C2	3.7%	·	1.6	·	?
CC(C)(C)Nc1oc(-c2ccccc2)nc1-c1ccc(C(F)(F)F)cc1	-17.8%	·	2.2	·	1.2%
COc1ccc2c(c1)O[C@@H](c1cccc(C(F)(F)F)c1)[C@H](OC(=O)NCc1ccc3c(c1)OCO3)C2=O	-5.9%	·	-1.8	·	0.9%
COC(=O)c1ccc(CN2CCCC(CCC(=O)NCc3ccc(C)o3)C2)cc1 (stereo not given)	4.8%	-7.2	-4.9	-13.5%	3.1%
O=c1c2ccccc2[nH]c(=S)n1C1CCCCC1	0.891µM*	-4.9	0.8	?	2.82µM*
CCn1ncc2c(OCc3ccc(C#N)cc3)cc(C)nc21	2.7%	-13.8	-17.6	25.9µM*	-2.1%
O=C(Nc1ccc(OCC(=O)N2CCOCC2)cc1)c1cncc(Br)c1	-0.4%	-6.6	0.8	9.2µM*	-0.5%
O=C(Nc1ccc(N2CCN(C(=O)c3ccccc3)CC2)c(Cl)c1)c1ccco1	-68.1%	-24.0	2.0	11.6µM*	?
CC(=O)N1C2(C=CC1(C)C(=O)NCc1ccccn1)CCCCC2 (stereo not given)	11.2µM*	·	-1.9	·	?
CC(C)c1ccccc1NC(=S)N1CCN(Cc2ccc3c(c2)OCO3)CC1	11.2µM*	9.3	0.6	?	?
C[C@H](NC(=O)c1nc[nH]c1C(=O)NC(c1ccccc1)c1ccccc1)C(=O)OC(C)(C)C	2.51µM*	1.2	-14.2	0.0%	4.47µM*
CSCC[C@H](NC(=O)[C@H](CO)NC(=O)[C@H](Cc1ccc(O)cc1)NC(=O)[C@@H](N)CO)C(=O)N[C@@H](CCC(=O)O)C(=O)N[C@@H](Cc1cnc[nH]1)C(=O)N[C@@H](Cc1ccccc1)C(=O)N[C@@H](CCCNC(=N)N)C(=O)N[C@@H](Cc1c[nH]c2ccccc12)C(=O)NCC(=O)N[C@@H](CCCCN)C(=O)N1CCC[C@H]1C(=O)N[C@H](C(=O)NCC(=O)N[C@@H](CCCCN)C(=O)N[C@@H](CCCCN)C(=O)N[C@@H](CCCNC(=N)N)C(=O)N[C@@H](CCCNC(=N)N)C(=O)N1CCC[C@H]1C(=O)N[C@H](C(=O)N[C@@H](CCCCN)C(=O)N[C@H](C(=O)N[C@@H](Cc1ccc(O)cc1)C(=O)N1CCC[C@H]1C(=O)O)C(C)C)C(C)C)C(C)C	10.3%	·	4.7	·	6.5%
Cc1[nH]n(-c2ncc(-c3ccc(Cl)cc3)s2)c(=O)c1C(c1ccc(Cl)cc1)C(C#N)C#N (stereo not given)	14.1µM*	-5.9	3.4	?	?
CCC(C(=O)NC1CCCC1)n1c(SCc2cccc(C)c2)nc2ccncc21 (stereo not given)	10µM*	-4.4	3.3	0.9%	-4.1%
Cc1ccc(S(=O)(=O)N2CCN(Cc3cc(=O)n4ccccc4n3)CC2)cc1C	·	-20.9	·	-4.9%	·
O=C(CNC(=O)c1cccs1)Nc1ccc2c(c1)OCCO2	·	-1.5	·	?	·
Cc1cccc(Cn2c(Cc3ccccc3)nc3ccccc32)c1	3.16µM*	1.4	9.8	11.0%	4.47µM*
O=C(COC(=O)c1ccccc1[N+](=O)[O-])NCCCc1ccccc1	0.9%	1.5	-0.2	4.3%	?
COc1cc(CN2CCN(CCCc3ccccc3)C(CCO)C2)cc(OC)c1O (stereo not given)	-42.2%	-2.1	-41.0*	-7.9%	?
O=C(N[C@@H](Cc1ccccc1)C(=O)O)c1ccccc1	17.3%	·	10.4	·	9.6%
COc1ccccc1NC(=O)NC1CCCCCCC1	26.0%	-4.5	·	?	-6.6%
O=C(CC(CC(=O)c1ccccc1)C(=O)O)c1ccccc1	0.2%	-1.4	3.1	10.2%	6.2%
O=C(NCc1ccco1)/C(=C/c1ccccc1F)NC(=O)c1ccccc1	9.0%	15.3	0.8	7.0%	-2.2%
Cc1nn(-c2ccccc2)c(N)c1N=Nc1ccc2ccccc2c1	1.12µM*	-34.4	-1.9	?	2.8%
CCCn1c(NC(=O)c2ccc(F)cc2)nc2ccccc21	0.316µM*	3.8	-4.9	2.2%	2.51µM*
SMILES	RORgamma inh	TSHR antagonist	Coupling enz	ELG1 DNA repair	VP16 counter
Nc1ccc(-c2nc3ccccc3[nH]2)cc1	-29.1%	4.4	-0.2	?	-8.7%
COc1ccc(-c2nn(-c3ccccc3)cc2/C=N/Nc2ccccn2)cc1	1.58µM*	6.8	1.5	14.6%	3.98µM*
CCCOc1ccc(CCCN=C(N)N)cc1Cl	31.6%	2.9	3.2	13µM*	-7.4%
O=C(Cc1c(F)c(F)c(F)c(F)c1F)Nc1nc(-c2ccccc2)cs1	?	-32.9	-3.4	20.2%	-22.2%
CCc1nc2ccccc2n1Cc1ccc(OC)c(OC)c1	-26.0%	-8.4	3.4	-1.8%	-9.8%
COc1cccc(/C=N/Nc2ccc([N+](=O)[O-])cn2)c1O	4.47µM*	-17.0	0.4	?	7.08µM*
Cc1snc(SCc2ccc(Cl)cc2)c1C#N	30.1%	-5.8	-0.3	12.7%	-8.0%
S=C(NCc1ccccc1)N1CCn2cccc2C1c1ccncc1 (stereo not given)	3.98µM*	4.1	-0.7	-12.4%	0.0%
CCOC(=O)[C@H]1[C@H]2COc3ccc(C)cc3[C@@H]2N2C(=O)c3cc(C)ccc3NC(=O)[C@@]12C	·	-10.4	·	?	·
Cc1cc(C(=O)COC(=O)Cc2n[nH]c(=O)c3ccccc23)c(C)n1-c1ccc2c(c1)OCO2	-18.9%	-27.0	-0.9	13µM*	17.8µM*
COc1cccc(/C=N/NC(=O)CCC(=O)Nc2ccc(Br)cc2)c1	2.4%	5.4	-0.1	20.3%	-10.0%
S=c1[nH]nc(-c2ccco2)n1/N=C/c1ccccc1Cl	3.16µM*	9.7	1.1	-4.6%	22.4µM*
CCC1(c2ccc(F)cc2)NC(=O)N(CC(=O)N2CCN(C(=O)c3ccco3)CC2)C1=O (stereo not given)	·	11.9	·	11.3%	·
Cc1ccc(N=C2C(=O)Nc3ccccc32)cc1	0.4%	-1.6	-5.0	21.0%	2.6%
COCCNC(=S)N/N=C(\C)c1cc2ccccc2o1	5.01µM*	-0.6	1.1	?	4.47µM*
Cc1cccc(C)c1OCC(=O)NNC(=S)NC(=O)C1CC1	17.8µM*	-3.4	·	-15.2%	?
Cc1ccc(NCc2ccc(O)c3ncccc23)cc1	1µM*	23.0	-9.3	-10.6%	1.78µM*
COc1ccc(N2CCN(C(=O)COC(=O)CNC(=O)c3ccccc3)CC2)cc1	-15.4%	11.3	·	19.1%	-5.0%
CCOCCCn1c(SCC(=O)NCc2ccco2)nc2c(sc3ccccc32)c1=O	32.4%	-7.6	-2.1	16.4µM*	-8.1%
O=C1CC(c2cccc([N+](=O)[O-])c2)c2cc3c(cc2N1)CCC3 (stereo not given)	34.5%	-17.0	-2.6	16.4µM*	?
CN1CCc2c(sc3c2C(=O)NC(c2ccccc2)N3)C1 (stereo not given)	3.5%	0.9	-21.5	?	3.1%
CCCCSc1cnn(-c2ccccc2)c(=O)c1SCCCC	?	-13.2	-4.5	?	14.1µM*

Screening results as filed in PubChem BioAssay.
